From PubChem BioAssay
Sampled rows, rich in hits. Any-hit rate of the full collection: about 10%.
PNC assembly inh: inhibitors of perinucleolar compartment assembly; PC3M PTB-GFP, PNC prevalence imaging, 16 h; active compounds read low; activity change (PNC), negative = inhibition, % at 10 µM; actives 3.1% (n = 140,000); AID 2417;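 active means readout at or below -70, meaning at least 70% loss of cells showing the perinucleolar compartment, a nuclear body marking cancer cells; inconclusive means readout between -30 and a set limit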;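 further: plate controls were DMSO wells for no effect and camptothecin positive control wells for full effect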
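Compounds are pinned in duplicate onto adhered PC3M cells stably expressing GFP-tagged PTB and incubated 16 h at 37 C. Cells are then fixed, nuclei stained with Hoechst, and PNC-positive cells counted.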
Lamin A splicing: changes lamin A minigene splicing in HeLa cells; HeLa LMNA splicing GFP/RFP minigene ratio, 48 h; Potency, µM (doses to about 46.1 µM), for inactives: at the highest dose ratio change, negative = inhibition, usual class: inhibitors; actives 0.01% (n = 200,000); active means well fitted inhibition curve with a large enough effect in the signal ratio, with a control signal flat, not every such curve was filed as active; inconclusive means small, poorly fitted or top-dose-only effect, or effect the other way, or a change in a side signal; the % refers to the signal ratio; further: potency means the concentration at half of the fitted maximal effect
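S3 HeLa cells stably expressing lamin A-EGFP splicing minigene plus DsRed2, 600 cells/well, 48 h compound exposure at 37C. Laser-scanning cytometry; analysed as GFP (500-530 nm)/RFP (575-640 nm) total intensity ratio; 0.5% DMSO vehicle.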
HPGD block: blocks human HPGD enzyme activity; Potency, µM, for the others: at the highest dose activity change, negative = inhibition, usual class: inhibitors; AID 894; actives 4.3% (n = 150,000); purified HPGD, NADH fluorescence kinetic, PGE2 substrate; P15428; further: potency means the concentration at half of the fitted maximal effect
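20 nM HPGD preincubated 15 min at room temperature with compound in 50 mM Tris-HCl pH 8, 0.01% Tween 20. Started with 1 mM NAD+ and 30 uM prostaglandin E2; NADH fluorescence (360/450 nm) read 5 times over 30-s intervals, last minus first.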
12-hLO inh: inhibitors of human 12-lipoxygenase (ALOX12); actives 0.12% (n = 150,000); purified 12-hLO, xylenol orange hydroperoxide absorbance; Potency, µM (top dose mostly 57.1 µM), without a hit: at the top dose activity change, negative = inhibition, actives largely listed as inhibitors; P18054; AID 1452; active means well fitted inhibition curve with a large enough effect; inconclusive means small, poorly fitted or top-dose-only effect; further: potency means the concentration at half of the fitted maximal effect; nearly all actives have a fitted effect of over 55% in size
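Xylenol orange chromogenic assay: hydroperoxide from 12hLO oxidises Fe(II), giving red-shifted Fe(III)-XO absorbance. Conditions: 150 nM enzyme, 40 uM arachidonic acid, 25 mM Hepes pH 7.0, 0.01% Triton X-100, 30 min, room temperature.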
ALDH1A1 block: blocks purified human ALDH1A1 activity; Potency, µM (titrated, usually from 75.3 µM), for the others: top-dose activity, negative = inhibition, actives largely listed as inhibitors; Purified ALDH1A1, NADH fluorescence, propionaldehyde substrate; AID 1030; actives 7.3% (n = 220,000);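 further: potency means the concentration at half of the fitted maximal effect; plate controls were no enzyme wells and a reference inhibitor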
Starred values were filed as active, the others as inactive; ? = inconclusive; nt = not tested or not shown; [ ] = dose if it differs, or a comment. Unless noted, the call rests on the fitted dose curve; in most records, active means well fitted inhibition curve with a large enough effect (not every such curve was filed as active); inconclusive means small, poorly fitted or top-dose-only effect, or another doubt; inactive means no such curve, though single readings can be large or run the other way. Unless noted, on the % scale 0 is the no-effect control and ±100 the full control effect.

SMILES	PNC assembly inh	Lamin A splicing	HPGD block	12-hLO inh	ALDH1A1 block
Cc1ccc(C)c(N2CCN(S(=O)(=O)c3ccc4[nH]c5c(c4c3)CCCCC5)CC2)c1	nt	-11%[46 µM]	nt	nt	nt
CCOC(=O)c1ccc(NC(=O)CN2C(=O)CCC2=O)cc1	5	-1%	-6%	-2%	-5%
CC(=O)OC[C@@H]1O[C@@H](O/N=C2/C[C@@H](O)[C@@H](O)[C@@H]3[C@@H]4C(=O)N(C5CCCCC5)C(=O)[C@H]4CC[C@H]23)[C@H](OC(C)=O)[C@H](OC(C)=O)[C@@H]1OC(C)=O	nt	nt	nt	nt	-11%[13.5 µM]
COCCOC(=O)C(C#N)c1nc2ccccc2nc1N1CCN(Cc2ccccc2)CC1 (configuration not stated)	?	-2%	-12%	-2%	?
CCOC(=O)c1c(NC(=O)COC)sc(C)c1C	101	-7%	-20%	3%	-6%
CNC(=O)[C@H]1O[C@@H](n2cnc3c(NCc4ccc(N)cc4)ncnc32)[C@H](O)[C@H]1O	nt	?	2%	nt	3%
COc1cccc(CN2CCc3nc(Nc4ccc5c(c4)OCCO5)ncc3C2)c1OC	nt	-5%[46 µM]	nt	nt	nt
O=C(NCC1CCCO1)c1ccc(COc2ccccc2Br)cc1 (configuration not stated)	20	?	4µM*	-4%	2%
COc1ccc2c(c1)CC/C(=C\C=C\c1ccccc1)C2=O	-17	?	-21%	-4%	28µM*
COC(=O)c1ccc(Nc2ncnc3c2cnn3-c2ccccc2)cc1	nt	0%[46 µM]	nt	nt	nt
O=C1C2C3C=CC(C3=C3CCCCC3)C2C(=O)N1Cc1ccccc1 (configuration not stated)	-18	?	-23%	-14%	6.3µM*
Cc1nn(C(C)C(=O)Nc2sc3c(c2C#N)CCCC3)c(C)c1[N+](=O)[O-] (configuration not stated)	70	-3%	-4%	-7%	-10%
O=C(CSc1nnc(NC(=O)c2ccco2)s1)Nc1ccccc1	nt	10%[46 µM]	nt	nt	-3%
Oc1cc(Cc2ccccc2)cnc1CN1CCCCC1	43	8%	25µM*	-12%	25µM*
CCN(CC)CC(=O)Nc1ccc(C)cc1Br	12	13%	16µM*	0%	13µM*
CCCc1[nH]nc2c1C(c1cccc(OC(=O)c3ccco3)c1)C(C#N)=C(N)O2 (configuration not stated)	10	-7%	-29%	-4%	8.9µM*
COc1ccc(C2CC(=O)N3CN(Cc4ccco4)CSC3=C2C#N)cc1 (configuration not stated)	13	8%	13µM*	-16%	10µM*
CCN(CC(=O)N1CCCCCC1)S(=O)(=O)c1ccc(Cl)cc1	-1	11%	-10%	-3%	-11%
COc1ccc(-c2nc3ccccc3s2)cc1O	-90*	-17%	?	-14%	?
CSc1nc(NCCOC(C)=O)c(C#N)c(-c2ccc(C(C)(C)C)cc2)n1	nt	1%[46 µM]	nt	nt	nt
O=C1C(Cl)=C(Nc2ccccc2)C(=O)c2ccccc21	-25	?	-3%	-1%	8%
O=C1CC(C(=O)N(c2cccc(F)c2)C(C(=O)NC2CCCC2)c2ccccn2)CS1 (configuration not stated)	-2	6%	-2%	2%	10µM*
O=C(NS(=O)(=O)c1ccccc1)c1ccccc1F	-122*	-1%	?	2%	4%
c1ccc(N2CCN(Cc3nnnn3C3CCCCC3)CC2)cc1	4	1%	-7%	4%	28µM*
COc1cc2c3c(c1)C(C)=CC(C)(C)N3C(=O)C2=O	nt	?	nt	nt	3.5µM*
SMILES	PNC assembly inh	Lamin A splicing	HPGD block	12-hLO inh	ALDH1A1 block
CN(c1cccc(NC(=O)COc2ccccc2)c1)S(C)(=O)=O	-111*	13%	-17%	-11%	-8%
CN(C(=O)CSc1nc(C2CCCC2)nc2c1c(=O)n(C)c(=O)n2C)c1ccccc1	nt	-8%[46 µM]	nt	nt	nt
CC1CCC/C(=C\Nc2ccc(C(=O)O)cc2)C1=O (configuration not stated)	nt	nt	nt	nt	14µM*
O=C(COC(=O)c1cnc(Cl)c(Cl)c1)NCc1ccc2c(c1)OCO2	8	-11%	-3%	-1%	2.2µM*
CC(=O)N(/N=C1\Sc2ccccc2C1=O)c1cccc(C)c1	?	31%	3.5µM*	-1%	?
COCCN=C1Sc2nc3ccc(C)cc3cc2CN1Cc1cccs1	nt	8%[46 µM]	nt	nt	-14%
